# Bioassay records from PubChem BioAssay.
# SW480 rereplic = induces DNA re-replication in SW480 colon adenocarcinoma cells. SW480 DNA re-replication, Hoechst DNA content imaging, 48 h. Potency, µM (doses to about 46.1 µM), for the others: top-dose re-replication activation, hits mostly activators. actives 1.8% (n = 340,000). AID 624297; also: potency is read from the fitted curve at half-maximal effect; % of control where 0% means no effect; nearly all actives have a fitted effect of over 55% in size
#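 250 cells/well; 23 nL cpd via pin tool; 48 hr, 37 C, 5% CO2; Hoechst 40 min; imager read of total nuclear intensity, ex 405/em 500-530 nm.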
# RORg inh = ROR gamma (mouse) transcription inhibition; Drosophila S2 Gal4-RORgamma UAS-luciferase reporter, 20 h; P51450; Potency, µM (series often up to 53.6 µM), inactives show at the top dose activity change, negative = inhibition, actives largely listed as inhibitors; actives 5.4% (n = 310,000); also: potency is read from the fitted curve at half-maximal effect; % is scaled to controls: 0 for no effect and ±100 for the full control effect; nearly all actives have a fitted effect of over 60% in size
# Target sequence (P51450 whole entry, looked up, the tested form may be a part): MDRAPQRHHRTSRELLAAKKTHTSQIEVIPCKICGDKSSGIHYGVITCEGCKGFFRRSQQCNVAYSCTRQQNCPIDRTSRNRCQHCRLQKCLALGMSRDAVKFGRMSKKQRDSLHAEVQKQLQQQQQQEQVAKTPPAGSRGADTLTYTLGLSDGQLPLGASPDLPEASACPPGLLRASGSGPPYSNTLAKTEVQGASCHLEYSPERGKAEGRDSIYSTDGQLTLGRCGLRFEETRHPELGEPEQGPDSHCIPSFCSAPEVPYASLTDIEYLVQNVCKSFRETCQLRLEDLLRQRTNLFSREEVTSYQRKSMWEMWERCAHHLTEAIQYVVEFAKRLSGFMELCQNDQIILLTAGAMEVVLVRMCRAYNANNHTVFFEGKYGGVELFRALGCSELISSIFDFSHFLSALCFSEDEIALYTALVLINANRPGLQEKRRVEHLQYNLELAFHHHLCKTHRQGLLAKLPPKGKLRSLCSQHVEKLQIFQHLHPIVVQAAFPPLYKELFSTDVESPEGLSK
#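 Using a luciferase readout, inhibitors were identified by reduced reporter activity in Drosophila cells coexpressing a copper-inducible Gal4–ROR gamma fusion and UAS-driven Photinus luciferase, incubated 20 hr after 700 uM copper sulfate.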
# MCF10A rereplic = inducers of DNA re-replication in MCF 10A breast cells. MCF 10A DNA re-replication, Hoechst nuclear intensity, 48 h. Potency, µM (titrated, usually from 46.1 µM), inactives show at the top dose activity, positive = re-replication, actives largely listed as activators. actives 2.9% (n = 350,000); also: potency is read from the fitted curve at half-maximal effect; % of control where 0% means no effect; nearly all actives have a fitted effect of over 50% in size
# VP16 counter = Gal4-VP16 reporter inhibition counter-screen | Drosophila S2 Gal4-VP16 UAS-luciferase, luminescence, 20 h | Potency, µM (doses to about 53.6 µM), without a hit: top-dose activity, negative = inhibition, most hits filed as inhibitors | actives 3.5% (n = 310,000) | AID 2546;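 also: Gal4-VP16 expression switched on by copper sulfate through the metallothionein promoter; potency is read from the fitted curve at half-maximal effect; % is scaled to controls: 0 for no effect and ±100 for the full control effect; nearly all actives have a fitted effect of over 50% in size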
# IL1B secr inh = blocks inflammasome-driven IL-1 beta release. actives 4.7% (n = 360,000). activity change, % at 57.5 µM. THP-1 LPS/ATP IL-1B secretion, AlphaLISA, 16 h; stronger effect = lower value; in the data active = activity change below about -50%; inconclusive = mostly about -30% to -49%; also: % is scaled to controls: 0 for no effect and ±100 for the full control effect
#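 Secreted IL-1B measured by AlphaLISA bead assay after 16 h compound exposure of THP-1 cells; compounds (final up to 57.5 uM) added 1 h before LPS (250 ng/mL) and ATP (1.25 mM) stimulation; lower signal means less secretion.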
# An asterisk follows results filed as active; i = inactive; ? = inconclusive; nt = no result shown; ! = repeats disagree; [ ] = remark or other dose. Compounds with a hit are over-represented: about 11% of the library has one in this group of screens. Unless noted, calls follow the shape of the dose curve; as a rule, active = well fitted curve in the direction sought with a large enough effect; inconclusive = small, poorly fitted or top-dose-only effect, or another doubt; inactive = no such curve, though single readings can be large; an effect the other way counts as inactive or inconclusive.
SMILES,SW480 rereplic,RORg inh,MCF10A rereplic,VP16 counter,IL1B secr inh
O=C(Nc1ccc(N2CCCC2)c(Cl)c1)c1cccs1,1%,11%,?,-25%,nt
CC12CCC(C(=O)N(c3nccs3)C1=O)C2(C)C (centres undefined),-6%,nt,-1%,nt,10
CCOc1ccc(CN2CCN(Cc3cc4ccccc4[nH]3)CC2CCO)cc1 (centres undefined),?,0%,23µM*,9%,-6
O=c1c(Cc2c(F)cccc2Cl)c(O)ccn1C1CCCCCC1,-32%,11%,0.18µM*,2%,?
CN(CC[C@@H](Oc1ccc(C(F)(F)F)cc1)c1ccccc1)CC(=O)O,nt,-2%,nt,0%,nt
O=C1C2C3C=CC(C4CC34)C2C(=O)N1/N=C/c1ccc(-c2cccc([N+](=O)[O-])c2)o1 (centres undefined),2%,-6%,5%,-13%,-62*
COc1ccc(CCn2c(-n3nc(C)cc3C)nc3c2c(=O)[nH]c(=O)n3C)cc1,?,nt,1.6µM*,nt,49
O=C(N/N=C/c1ccc[nH]1)c1ccc(O)cc1,-3%,8.9µM*,3%,?,7
CC(C)c1ccc(NC(=O)COC(=O)[C@@H]2CCCN2C(=O)c2cccs2)cc1,8%,nt,0%,nt,8
COc1ccc(-c2cc(=O)c3ccccc3s2)cc1,-23%,8%,-13%,-10%,-60*
COC(=O)c1ccc(C(NC(=O)OCc2ccccc2)/C(F)=C/[C@@H](C)C(=O)Nc2ccc(OC)cc2)cc1 (some centres undefined),nt,20µM*,nt,?,nt
COc1ccc(/C=C/C(=O)NC(=S)N2CCOCC2)cc1,-8%,4µM*,0%,?,-8
CCn1nc(C(=O)Nc2ccccc2N2CCCC2)c2ccccc2c1=O,-516%,nt,?,nt,-62*
COc1ccc(/C=C2/C(=O)ON=C2c2ccccc2)cc1OC,1%[9.22 µM],1%,?,?,-102*
O=C(COc1ccccc1)NCC(=O)Nc1ccncc1,-6%,nt,8%,nt,24
CCCNC(=O)c1n[nH]c2c1CC(C(C)(C)CC)CC2 (centres undefined),-1%,nt,34%,nt,-25
COc1ccc(/C=N/NC(=O)CN(Cc2ccccc2)S(=O)(=O)c2ccc3c(c2)OCCO3)cc1,6%,23%,5%,-20%,-18
CN(C)c1ccc(/C=C(\NC(=O)c2ccccc2)C(=O)NCc2cccnc2)cc1,-24%,3%,7%,-4%,7
Cc1ccc(O)c(-c2cc(C(=O)Nc3ccc(S(=O)(=O)N4CC(C)OC(C)C4)cc3)[nH]n2)c1 (centres undefined),24%,?,4%,?,-74*
COc1ccc(CN(CCC#N)C(=S)NC(=O)c2ccccc2)cc1,1%,0.32µM*,9%,0.56µM*,-17
COCc1cc(=O)[nH]c(/N=C(\N)Nc2cccc(C)c2)n1,6%,2%,-184%[0.0737 µM],0%,-9
O=S(=O)(NCc1ccccn1)c1ccc(Cl)s1,-76%,8.9µM*,3%,?,-2
COc1ccc(OC)c(/C(O)=C/C(=O)C(=O)Nc2cc(C)cc(C)c2)c1,?,2.5µM*,6%,18µM*,53
COC(=O)C1(CC(C)C)C=C2C(=C(c3ccccc3)C(=O)C2C)CN1 (centres undefined),nt,1%,nt,1%,nt
OC1(c2ccccc2)CC(c2ccccc2)c2ccccc2O1 (centres undefined),?,nt,225%,nt,-99*
SMILES,SW480 rereplic,RORg inh,MCF10A rereplic,VP16 counter,IL1B secr inh
Cc1nc2ccccc2c(=O)n1NCc1cc(Br)cs1,?,-32%,23µM*,8%,0
CCc1ccc(-c2cc(C(=O)N/N=C/c3ccccn3)[nH]n2)cc1,-5%,13µM*,?,?,67
NC(=O)COc1ncnc2scc(-c3ccc(F)cc3)c12,-2%,-19%,1%,9%,18
COc1cc(NC(=S)N2CCc3ccccc3C2)cc(OC)c1,2%,14µM*,3%,?,4
C#CCCCO/N=C1/C[C@@H](O)[C@@H](O)[C@@H]2[C@H]3C(=O)N(c4ccc(F)cc4F)C(=O)[C@@H]3CC[C@@H]12,nt,12%[10 µM],nt,10%[10 µM],nt
CCSc1nnc(NC(=O)CSc2nccn2-c2cccc(C)c2C)s1,2%,10µM*,24%,?,38
Cc1cc(C(=O)Nn2c(C3CCCCC3)nc3ccccc3c2=O)ccc1[N+](=O)[O-],-3%,?,?,-16%,51
CCCn1c(=O)n(C)c(=O)c2c(SCC(=O)NCC(c3ccccc3)N(C)C)nc(CC(C)C)nc21 (centres undefined),?,?,-3%,3%,?
Cc1cc(Oc2ccccc2)nc(SCC(=O)Nc2ccc(Cl)cc2Cl)n1,?,3.5µM*,12%,9%,-14
COC(=O)[C@@H](Cc1ccccc1)NC(=O)/C=C/[C@H]1O[C@@H](n2cnc3c(NC(=O)c4ccccc4)ncnc32)[C@H](O)[C@@H]1O,nt,nt,nt,nt,-19
CCCCc1ccc(NC(=S)NCCc2ccc(F)cc2)cc1,?,2.2µM*,?,5.6µM*,-110*
O=C(/C=C/c1ccccc1)NCCO,-2%,24%,0%,-5%,nt
OCCOCCn1c(CCNc2nc(-c3ccc(Cl)cc3)cs2)nc2cc(Cl)c(Cl)cc21,0%,nt,?,nt,-16
COc1cc2ccccc2cc1C(=O)N1CCN(c2ccccc2O)CC1,2%,nt,18%,nt,-18
C=CCn1c(SCC(=O)N2CCOCC2)nnc1C(C)NC(=O)c1ccccc1 (centres undefined),?,-18%,?,-1%,i
Cc1ccc(C)c(OCCCCCn2ccnc2)c1,-5%,8.9µM*,-4%,-30%,-11
CCCS(=O)(=O)NC(=O)C1(C)CCCN(C(=O)c2cc(C)nn2C(C)(C)C)C1 (centres undefined),nt,nt,nt,nt,32
CCCCCCCC(=O)N/N=C(\C)c1ccc(O)cc1O,10%,7.1µM*,8%,11µM*,31
COC(=O)c1sc(NC(=S)NC(=O)c2cc(OC)c(OC)c(OC)c2)nc1C,-5%,10µM*,-5%,-21%,-2
COc1ccc(CNC(=S)Nc2cc(C)cc(C)c2)cc1,-5%[9.22 µM],4µM*,-12%,13µM*,-25
N#CCC(=O)NNC(=S)NC(=O)C(c1ccccc1)c1ccccc1,28%,-8%,?,-7%,9
Cc1ccc(/C=C2\SC(=S)N(NS(=O)(=O)c3ccc(C)cc3)C2=O)cc1,-6%,6%,10%,-3%,3
c1ccc(-c2noc(-c3ccc4ccccc4c3)n2)nc1,-16%,2.5µM*,17%,2.2µM*,15
